# Test results published in PubChem BioAssay (NCI).
# This is part of a sample that, as a whole, favours compounds with a hit. Of some 83,000 tested, about 20% had one in any assay.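 Note: values are percent growth. 100 is the growth of untreated cells, values between 100 and 0 indicate rising inhibition; between -100 and 0 indicates cell death.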 Values without a mark were called inactive. Activity calls are given as the source filed them. The calls were made as follows: active = growth percent below 10; inactive = the rest.
# System: HL-60(TB) leukemia
# Assay: NCI-60 one-dose screen, 48 h (100 = growth as untreated, 0 = no growth, -100 = all killed)
# Conditions: 10 µM unless noted
row,SMILES,growth
1,COc1cc(/C=C/C(=O)c2ccc(-n3cc(CN4CCN(c5cc6c(cc5F)c(=O)c(C(=O)O)cn6C5CC5)CC4)nn3)cc2)ccc1O,90.3%
2,CCN(CC)Cc1cc(Nc2ccnc3ccc(OC)cc23)ccc1O,32.5%
3,CC1=CSC2=NCCN12,97.1%
4,CN1C(=O)C(C(=O)/C=C/c2ccccc2C(=O)O)C(=O)N(C)C1=O,97.4%
5,COc1ccc2c(c1)O/C(=C\c1ncc([N+](=O)[O-])n1C)C2=O,-3.86% (active)
6,COc1cc(CN2CCO[C@H](COc3cccc(F)c3)C2)ccc1Cl,26.3%
7,Cc1ccccc1N1CCN(C(=S)c2ccccc2)CC1,108%
8,Oc1c(I)cc(-c2nc3ccccc3s2)cc1CN(Cc1ccccn1)Cc1ccccn1,2.06% (active)
9,O=C(N/N=C/c1cc([N+](=O)[O-])ccc1O)c1cccc2ccccc12,-14% (active)
10,Nc1c(Cl)cccc1[N+](=O)[O-],112%
11,CN(C)CCCn1c2c(c3cnccc3c1=O)C(=O)c1ccccc1-2,2.29% (active)
12,C=C(C)C1CC(O)C2(C)CCCC3C2C1CC(C)C3(C)CC/C(C)=C/C(O)C1CCC(=O)c2c(OC)cc(OC)cc21 (stereo not given),22.4%
13,CC(C)=CC/C=C(/C)[C@H]1CC[C@]2(C)[C@@H]1CC[C@@H]1[C@@]3(C)CCC(=O)NC(C)(C)[C@@H]3CC[C@]12C,-22.1% [100 µM] (active)
14,CC(=O)c1nc2ccccc2n1CCNC(N)=O,80.5%
15,CCc1nc2cc(/C=C/C(=O)NO)c(F)cc2c(=O)n1CCc1ccccc1,-8.55% (active)
16,COc1ccc(-c2nc(Nc3cc(C)[nH]n3)c3ccccc3n2)cc1,41.4%
17,CCOC(=O)c1cc2cccc(OC)c2oc1=O,117%
18,COc1ccc2c(c1)c(CC(=O)[Se]C)c(C)n2C(=O)c1ccc(Cl)cc1,-38.9% (active)
19,O=c1oc2ccc(Br)cc2c(=O)n1-c1ccc(Cl)cc1F,-32.8% (active)
20,NCCCNc1nc2ccc(Cl)cc2c2c(=O)c3cc(F)ccc3sc12,34.9%

row,SMILES,growth
1,Cc1ccc(NC(=O)c2sc3nc4c(cc3c2N)C(=O)CCC4)cc1,110%
2,CCOC(=O)c1c(C)oc2ncnc(N3CCN(C(=O)COc4ccc(C(C)(C)C)cc4)CC3)c12,73.9%
3,O=C(c1ccccc1)c1ccccc1-c1ccccc1,-4.58% (active)
4,CCOC(=O)C1=C(C)N(C)C(=O)N(C)C1c1ccccc1 (stereo not given),-4.05% (active)
5,O=C(NC(Cc1nnc2n(Cc3ccccc3)c(=O)c3c4c(sc3n12)CCCC4)c1ccccc1)c1ccccc1 (stereo not given),-70.3% (active)
6,CC1=NOC(=O)/C1=C\c1ccc(O)cc1,105%
7,CCN(CC)CCCOCCCNc1cc(OC)cc2cccnc12,107%
8,CN(C)Cc1ccc(C(=O)Nc2ccc3ncnc(Nc4ccc(Oc5cccc(F)c5)c(Cl)c4)c3c2)cc1,-41.7% (active)
9,Cl.[Pt].[c-]1ccccc1-c1ccccn1.c1ccc(P(c2ccccc2)C([PH+](c2ccccc2)c2ccccc2)[PH+](c2ccccc2)c2ccccc2)cc1,7.19% (active)
10,CCN=C1C=CC(=C(c2ccc(N)cc2)c2ccc(N(CC)CC)c(C)c2)C=C1,-11% (active)
11,CC1SC(c2ccc(N(C)C)cc2)N(NC(=O)C(O)(c2ccccc2)c2ccccc2)C1=O (stereo not given),84.2%
12,O=C(O)c1ccc([N+](=O)[O-])cc1S(=O)(=O)O,108%
13,Cc1ccc(NC(=O)c2sc3nc(C)c(C(O)c4ccccc4)cc3c2N)cc1 (stereo not given),-47.5% (active)
14,CCN(CC)C12CCCCC1(C)C(C#N)(C#N)C(C#N)=C(N)O2 (stereo not given),72.5%
15,N#Cc1c(-c2ccco2)nc2c(c(-c3ccccc3)nn2-c2ccccc2)c1-c1ccc(O)cc1,22.9%
16,CSc1nc(=S)c2nc(SC)n(-c3ccccc3)c2[nH]1,110%
17,O=C(Nc1nc(-c2ccccc2)nc2c1sc(=S)n2-c1ccccc1)C(F)(F)F,94.5%
18,CCCNNC(=O)c1ccc(CNC(=O)/C=C/c2ccccc2)cc1,33.4% [2.5 µM]
19,OC1(c2ccccc2)c2ccccc2N(c2ccccc2)c2ccc(Cl)cc21 (stereo not given),-22.2% (active)
20,CNC(=O)c1c(C)oc2cc(Oc3ncnc4cc(OC)c(OC)cc34)ccc12,117%
